# Literature values, collected in PubChem BioAssay AID977608.
# Among all 4,300 compounds or so, about 4,300 (100%) were called active. No cut-off is given here; in the data, nearly all actives have IC50 up to about 1400 µM. The set was probably picked from earlier hits. Some of the results follow. Square brackets hold non-standard residues; d marks the D form. Residues, ends and D or L forms follow the SMILES beside them. Peptide text beside a SMILES is read from it. * marks the point of attachment. Orn(CH(NH2)2) = NC(N)NCCC[C@H](N)C(=O)O; Abu = CC[C@H](N)C(=O)O; Propionyl = CCC(=O)*
# Experiment: literature IC50 values for PDB complexes, PDB-derived complexes (AID 977608)
# Settings: PDB protein-ligand complexes
compound,measurement,setting,value
COc1c(C(C)(C)C)cc(C2=CCC=NC2=O)c2ncc(N3CC[C@H](CNS(C)(=O)=O)C3)cc12,IC50,"protein: Hepatitis C Virus polymerase NS5B genotype 1b (BK), PDB entry 4mib",0.0002 µM (active)
COc1cc(-c2ccc3c(c2)OCCN3C)cc(C)c1O,IC50,"protein: Serine/threonine-protein kinase/endoribonuclease IRE1-alpha, PDB entry 4pl4",5.4 µM (active)
COc1cc(-c2ccc(N3CCOCC3)cc2)cc(C)c1O,IC50,"protein: IRE1-alpha, PDB entry 4pl5",11 µM (active)
CN1CCC(C=N)(NC(=O)[C@H](CC2CCCCC2)NC(=O)N2CCOCC2)CC1,IC50,"protein: human Cathepsin S, PDB entry 2r9m",0.0015 µM (active)
CN(C)CCNC1CCN2NC=C(c3cn[nH]c3)C2N1 (stereo not given),IC50,"protein: Serine/threonine-protein kinase pim-1, PDB entry 4mbi",0.007 µM (active)
Cc1ccc(C(=O)Nc2ccc(S(O)(O)O)c3cccc(S(O)(O)O)c23)cc1NC(=O)c1cccc([N+](=O)[O-])c1,IC50,"protein: mNV-RdRp, PDB entry 4nru",0.115 µM (active)
CCCCCCCC(=O)O[C@@H]1[C@@H](OC(=O)[C@H](C)CC)[C@@H](C)[C@@H]2[C@H]1[C@@](C)(OC(C)=O)C[C@H](OC(=O)CCC)[C@@]1(O)[C@H]2O[C@@H](O)[C@@]1(C)O,IC50,"protein: Sarcoplasmic/endoplasmic reticulum calcium ATPase 1 (SERCA1a), PDB entry 3n5k",0.0002 µM (active)
O=C(Nc1cnn(-c2cccc(C(=O)Nc3cnn([C@H]4CCNC4)c3)c2)c1)Nc1ccccc1Cl,IC50,"protein: Mitogen-activated protein kinase 10 JNK3, PDB entry 4whz",0.001 µM (active)
Cc1nc2ccccc2[n+]([O-])c1C,IC50,"protein: Peroxiredoxin-1, PDB entry 4kw6",374 µM (active)
CC(C)C[C@@H]1NC(=O)c2c1c1c3ccccc3n(CCCCN)c1c1[nH]c3ccccc3c21,IC50,"protein: Proto-oncogene tyrosine-protein kinase Src, PDB entry 4mcv",0.0013 µM (active)
O=C[N+](=O)CCC[P+](O)(O)O,IC50,"protein: E. coli 1-deoxy-D-xylulose 5-phosphate reductoisomerase (DXR), PDB entry 1onp",0.03 µM (active)
same,IC50,"protein: Oxidoreductase, PDB entry 3upy",2.39 µM (active)
NC(=O)C[C@@H]1NC(=O)C2(CCCCC2)NC(=O)C[C@@H](c2ccc(C[P+](O)(O)O)cc2)/C=C/C[C@@H](Cc2cccc3ccccc23)CNC1=O,IC50,"protein: growth factor receptor binding protein SH2 domain, PDB entry 1x0n",0.02 µM (active)
CC(C)C1=CC2=C(C(O)C1=O)[C@@]1(C)CCCC(C)(C)[C@@H]1C(=O)C2 (stereo not given in full),IC50,"protein: Farnesyl pyrophosphate synthase HsFPPS-5, PDB entry 4p0v",1.2 µM (active)
O=C(c1csc(-c2ccsc2)n1)n1ccc2ccccc21,IC50,"protein: 3-OXOACYL-[ACYL-CARRIER-PROTEIN] REDUCTASE FABG, PDB entry 4bo6",0.18 µM (active)
H-SDFEEFSLDDIEQ-OH,IC50,"protein: ?-thrombin, PDB entry 1thr",4.2 µM (active)
H-ETFEHWWSQLLS-OH,IC50,"protein: E3 ubiquitin-protein ligase Mdm2, PDB entry 3jzs",0.008 µM (active)
same,IC50,"protein: Human Protein Mdm4, PDB entry 3jzq",0.11 µM (active)
CC[C@H](C)[C@H](NC(=O)[C@H](Cc1ccccc1)NC(=O)[C@H](Cc1ccc(O)cc1)NC(=O)[C@H](CCC(=O)O)NC(=O)[C@@H](N)CCCCN)C(=O)O (tested in a mixture with another compound) (H-KEYFI-OH),IC50,"protein: HLA class I histocompatibility antigen, A-2 alpha chain HLA-A*0201, PDB entry 4u6x",0.414 µM (active)
H-LTFEHWWAQLTS-OH,IC50,"protein: E3 ubiquitin-protein ligase Mdm2, PDB entry 3jzr",0.036 µM (active)
same,IC50,"protein: Human Protein Mdm4, PDB entry 3jzp",0.25 µM (active)
C#Cc1csc2c1NC(NC1CCCC1)=[N+](CC)C2O (stereo not given),IC50,"protein: High affinity cAMP-specific 3',5'-cyclic phosphodiesterase 7A PDE7A, PDB entry 4pm0",0.045 µM (active)
N#Cc1ccc(-c2ccc(OCC(=O)O)cc2CN2CCN(c3ccccn3)CC2)cc1,IC50,"protein: PANTOTHENATE KINASE, PDB entry 4bfy",0.12 µM (active)
CCc1c(N2CCOCC2=O)cccc1S(=O)(=O)N[C@@H](Cc1cc(-c2ccc(Cl)s2)on1)C(=O)N1CCC(OC)CC1,IC50,"protein: COAGULATION FACTOR X LIGHT CHAIN & COAGULATION FACTOR X, PDB entry 4btt",0.00143 µM (active)
COCCOCCc1c(C)c2cc(OC)c(O)c(C)c2oc1=O,IC50,"protein: Serine/threonine-protein kinase/endoribonuclease IRE1-alpha, PDB entry 4pl3",0.29 µM (active)
Cc1cc(O)c(C(C)C)cc1N=O,IC50,"protein: Serine/threonine-protein kinase PLK1, PDB entry 4h71",35.6 µM (active)
Oc1ccc(-c2nc(-c3ccc(F)cc3)c(-c3ccncc3)[nH]2)cc1,IC50,"protein: Bromodomain-containing protein 4 BRD4-1, PDB entry 4o77",2.5 µM (active)
N#Cc1ccc(O)cc1F,IC50,"protein: M-phase inducer phosphatase 2 CDC25B, PDB entry 4wh7",5000 µM (active)
CC(=O)N1CCC[C@H]([C@]2(Cc3cccc(Cl)c3)C(=O)Nc3cc(Cl)ccc32)C1,IC50,"protein: Humanized Xenopus E3 ubiquitin-protein ligase Mdm2, PDB entry 4lwt",3.9 µM (active)
CCOc1c(I)cc(Cl)cc1CNCCCNC(=O)Nc1ccsc1,IC50,"protein: Trypanosoma brucei methionyl-tRNA synthetase, PDB entry 4mw7",10 µM (active)
OCc1cc(-c2cn[nH]c2-c2ccc(F)cc2)ccn1,IC50,"protein: Casein kinase I isoform delta, PDB entry 4kbc",0.0142 µM (active)
COc1ccccc1-n1c(-c2cc(O)ccc2C)c[n+]2c3c(=O)[nH]c(=O)n(C)c3[nH]c12,IC50,"protein: EPH receptor A3, PDB entry 4gk2",0.0016 µM (active)
O=C1CCN(c2cccc([N+](=O)[O-])c2)C(=O)N1,IC50,"protein: Bifunctional protein GlmU, PDB entry 4kpz",1950 µM (active)
CCC(=O)NCCCC[C@H](NC(=O)[C@@H]1CCCN1C(=O)[C@H](CCCNC(N)N)NC(=O)[C@@H](NC(=O)[C@H](CCSC)NC(=O)[C@H](C)NC(=O)[C@@H](NC(=O)[C@@H]1CCCN1C(=O)[C@H](CCCNC(N)N)NC(=O)[C@H](CC(C)C)NC(=O)[C@H](CCCCN)NC(C)=O)C(C)C)C(C)C)C(=O)N[C@H](C(=O)N[C@@H](CCCNC(N)N)C(=O)O)C(C)C (Ac-KL[Orn(CH(NH2)2)]PVAMV[Orn(CH(NH2)2)]PK(Propionyl)V[Orn(CH(NH2)2)]-OH),IC50,"protein: E3 ubiquitin-protein ligase SIAH1, PDB entry 4i7d",0.1 µM (active)
CC[C@H](NC(=O)[C@@H](NC(=O)[C@@H]1CCCN1C(=O)[C@H](CCCNC(N)N)NC(=O)[C@@H](N)CC(C)C)C(C)C)C(=O)N[C@@H](CCSC)C(=O)N[C@H](C(=O)N[C@@H](CCCNC(N)N)C(=O)N1CCC[C@H]1C(=O)N[C@H](C(=O)N[C@H](C(=O)O)C(C)C)[C@@H](C)O)C(C)C (H-L[Orn(CH(NH2)2)]PV[Abu]MV[Orn(CH(NH2)2)]PTV-OH),IC50,"protein: E3 ubiquitin-protein ligase SIAH1, PDB entry 4i7b",2 µM (active)
